Source: PubChem BioAssay AID1159580 (chemical genetic matrix, 2015)
Several values for one entry are separate records, joined by “and”; a condition that tells them apart may be missing. Equal values may be shown once. In all, about 5,500 compounds went through this assay and about 2,000 (36%) were called active. Roughly 18% stayed inconclusive and do not appear here. No stated cut-off is given here; in the data, active means normalized growth mostly below about 0.91 (no sharp cut-off); inconclusive means no clear call, values can overlap the other calls; inactive means mostly above about 0.92. This is one part of the list.

Experiment: chemical genetic growth profiling, strain panel (AID 1159580);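 further: tested at 20 µM; growth read once vehicle control cultures reached saturation at 30 °C; 1 = growth at the plate median or of vehicle wells; lower values mean less growth of the strain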
Details: S. cerevisiae deletion strains, growth OD

Measured: normalized growth

C[C@H]1COc2c(N3CCN(C)CC3)c(F)cc3c(=O)c(C(=O)O)cn1c23
active: locus YCL011C, strain gbp2, hits give low values 0.259
inactive: locus YAL013W, strain DEP1, hits give low values 1 | locus YAL021C, strain ccr4, hits give low values 1.02 | locus YAL026C, strain drs2, hits give low values 1.03 | locus YAL030W, strain snc1, hits give low values 1.02 | locus YBR009C, strain hhf1, hits give low values 1.01 | locus YBR021W, strain FUR4, hits give low values 0.995 | locus YBR023C, strain chs3, hits give low values 1.02 | locus YBR171W, strain sec66, hits give low values 1.04 | locus YBR229C, strain ROT2, hits give low values 1 | locus YBR231C, strain swc5, hits give low values 1.02 | locus YBR279W, strain paf1, hits give low values 1.02 | locus YCL016C, strain dcc1, hits give low values 1.02 | locus YCL029C, strain bik1, hits give low values 1.02 | locus YCL061C, strain MRC1, hits give low values 1.04 | locus YCL069W, strain vba3, hits give low values 1.02 | locus YCR088W, strain abp1, hits give low values 1.02 | locus YDL005C, strain med2, hits give low values 1.04 | locus YDL035C, strain GPR1, hits give low values 1.02 | locus YDL040C, strain nat1, hits give low values 1.02 | locus YDL074C, strain BRE1, hits give low values 1.01 | locus YDL101C, strain DUN1, hits give low values 0.999 | locus YDL134C, strain PPH21, hits give low values 1.01 | locus YDL185W, strain tfp1, hits give low values 1.02 | locus YDL192W, strain arf1, hits give low values 1.02 | locus YDR001C, strain nth1, hits give low values 1.02 | locus YDR069C, strain doa4, hits give low values 1.04 | locus YDR101C, strain arx1, hits give low values 1.01 | locus YDR137W, strain rgp1, hits give low values 0.989 | locus YDR150W, strain NUM1, hits give low values 0.999 | locus YDR159W, strain sac3, hits give low values 1.03 | locus YDR162C, strain NBP2, hits give low values 0.989 | locus YDR195W, strain ref2 0.993 | locus YDR297W, strain sur2, hits give low values 1.02 | locus YDR318W, strain mcm21, hits give low values 1.02 | locus YDR334W, strain swr1, hits give low values 1.01 | locus YDR335W, strain msn5, hits give low values 1.02 | locus YDR388W, hits give low values 1.01 | locus YDR392W, strain spt3, hits give low values 1.04 | locus YDR502C, strain sam2, hits give low values 1.01 | locus YEL003W, strain gim4, hits give low values 1.01 | locus YEL037C, strain rad23, hits give low values 1.03 | locus YEL061C, strain CIN8 (second series), hits give low values 1.04 | locus YEL061C, strain CIN8, hits give low values 0.993 | locus YER015W, strain faa2, hits give low values 1.01 | locus YER016W, strain bim1, hits give low values 1.02 | locus YER110C, hits give low values 1.02 | locus YER111C, strain swi4, hits give low values 1.03 | locus YER155C, strain BEM2 (second series), hits give low values 1.03 | locus YER155C, strain BEM2, hits give low values 1.01 | locus YER167W, strain BCK2, hits give low values 1 | locus YFR010W, strain ubp6, hits give low values 1.03 | locus YGL078C, strain dbp3, hits give low values 1.02 | locus YGL086W, strain mad1, hits give low values 1.01 | locus YGL167C, strain pmr1, hits give low values 1.03 | locus YGL173C, strain kem1, hits give low values 1.01 | locus YGL227W, strain vid30, hits give low values 1.02 | locus YGL240W, strain doc1, hits give low values 1.02 | locus YGL248W, strain PDE1, hits give low values 1 | locus YGL253W, strain hxk2, hits give low values 1.01 | locus YGR078C, strain PAC10, hits give low values 0.998 | locus YGR135W, strain pre9, hits give low values 1.01 | locus YGR229C, strain SMI1, hits give low values 0.989 | locus YGR252W, strain gcn5, hits give low values 0.996 | locus YHR013C, strain ard1, hits give low values 1.02 | locus YHR027C, strain rpn1, hits give low values 1.01 | locus YHR030C, strain SLT2, hits give low values 1.01 and 0.977 | locus YHR079C, strain IRE1 (second series), hits give low values 1.01 | locus YHR079C, strain IRE1, hits give low values 0.991 | locus YHR094C, strain hxt1, hits give low values 1.01 | locus YHR129C, strain ARP1, hits give low values 1.01 | locus YHR142W, strain chs7, hits give low values 1.02 | locus YHR200W, strain rpn10, hits give low values 1.02 | locus YIL066C, strain RNR3, hits give low values 1 | locus YIL073C, strain SPO22, hits give low values 1.05 | locus YIL125W, strain kgd1, hits give low values 1.01 | locus YIR030C, strain dcg1, hits give low values 1.03 | locus YJL092W, strain hpr5, hits give low values 1.03 | locus YJL095W, strain BCK1 (second series), hits give low values 1.02 | locus YJL095W, strain BCK1, hits give low values 1.02 and 0.996 | locus YJL115W, strain asf1, hits give low values 1.04 | locus YJL129C, strain trk1, hits give low values 1.04 | locus YJL134W, strain LCB3, hits give low values 1 | locus YJL154C, strain vps35, hits give low values 1.01 | locus YJL164C, strain tpk1, hits give low values 1.01 | locus YJL166W, strain qcr8, hits give low values 1.02 | locus YJL168C, strain set2, hits give low values 1.01 | locus YJL187C, strain SWE1 (second series), hits give low values 1.01 | locus YJL187C, strain SWE1, hits give low values 1.01 | locus YJR043C, strain POL32, hits give low values 0.998 | locus YJR066W, strain TOR1, hits give low values 0.944
